HSP90 refold inh – inhibitors of HSP90 luciferase refolding in rabbit reticulocyte lysate. AID 1789. 290,000 tested, 0.91% active. inhibition, % at 5.6 µM. luciferase refolding luminescence, 3 h;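 active means inhibition above the screen-wide mean plus 3 SD, computed separately per campaign, cut at about 16% in these data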;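 further: 0% = DMSO wells and 100% = 60 µM geldanamycin wells; inhibitors lower the luminescence because luciferase stays unfolded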
AI-2 QS mod – modulators of Vibrio harveyi AI-2 quorum sensing system; 300,000 tested, 0.4% active; activity change, % at 7.5 µM; Vibrio harveyi JMH597 AI-2 luminescence/OD600 ratio, 9 h; hits give low values; strain lacks LuxN and CqsS sensors; 0 = neutral-control median; in the data active means activity change below about -75%, passing the limit was not always enough; inconclusive means no clear call, values can overlap the other calls;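 further: luminescence divided by OD600 gain over 9 h not by final OD600 alone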
SMARCA2 act – increases SMARCA2 function in MMTV reporter cells. MG213 cells, MMTV-luciferase reporter, dexamethasone, overnight. activation, % at 9.1 µM. 370,000 tested, 1% active. AID 652017; in the data active means activation above about 7.8%;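 further: 0% = vehicle wells and 100% = reference activator wells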
PG9 binder – PG9 antibody binding by small molecule; TR-FRET gp120-PG9 antibody binding; inhibition, % at 6.7 µM; 360,000 tested, 0.43% active; AID 624416; in the data active means inhibition above about 8.5%
HSF1 inh – HSF1 inhibition; NIH3T3-HGL HSE-luciferase, MG132-induced, luminescence 8 h; hits give low values; activity change, negative = inhibition, % at 7.5 µM (by protocol); 300,000 tested, 0.77% active;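 active means more than half of replicate wells show activity change below -50%, luminescence cut by over half; inconclusive means some wells, but at most half, below -50%; inactive means no replicate well below -50%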;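 further: luciferase reports HSF-1 transcriptional activity via heat shock element; 0% = median of DMSO wells and -100% = zero luminescence signal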
GAA850 FXN act – activators of GAA850 frataxin (FXN) promoter; activation, % at 6 µM; 360,000 tested, 0.56% active; HEK293 lucGAA850 FXN promoter luciferase reporter, 24 h; percent of 10 µM SAHA response;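 active means activation above the average of all compounds screened plus 3 SD, cutoff fixed separately per campaign, cut at about 7.5% in these data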;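 further: 0% = DMSO wells and 100% = 10 µM SAHA wells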
PG9 binder conf – confirmation of small molecules binding HIV-1 gp120 antibody PG9; inhibition, % at 6.7 µM; 1,500 tested, 90% active; AID 651571; TR-FRET PG9 antibody binding, biochemical; shares compounds with PG9 binder; in the data active means inhibition above about 9%
PGV04 Ab binding – PGV04 control antibody binding, counter-screen | 1,500 tested, 95% active | shares compounds with PG9 binder | TR-FRET PGV04 antibody-gp120 binding, biochemical | AID 651604 | inhibition, % at 6.7 µM; in the data active means inhibition above about 9.5%
PG9 binder DR – small molecules binding HIV-1 gp120 antibody PG9. shares compounds with PG9 binder. 95 tested, under 10 active. TR-FRET PG9 antibody-gp120 binding inhibition. IC50, µM. AID 651848; in the data active means IC50 below about 10 µM
PGV04 binding DR – PGV04 binding, dose response counter-screen | TR-FRET binding to control antibody PGV04 | 95 tested, 20% active | shares compounds with PG9 binder | IC50, µM
PG126 DR counter – binds control antibody PG126 in PG9 counter-screen; TR-FRET binding to antibody PG126, counterscreen; shares compounds with PG9 binder; 95 tested, 20% active; IC50, µM
An asterisk follows results filed as active; i = inactive; ? = inconclusive; / = no result shown. A selection: hits, their analogues and other compounds. The true share with any hit is near 3.4%. Unless noted, no stated cut-off is given here; in the data, active means IC50 below about 9 µM; inactive means the rest.

SMILES	HSP90 refold inh	AI-2 QS mod	SMARCA2 act	PG9 binder	HSF1 inh	GAA850 FXN act	PG9 binder conf	PGV04 Ab binding	others
O=C(NNC(=O)c1cccs1)c1ccc(Cl)cc1	-3.9	12.2	0.8	-2.4	4.7	2.5	/	/
CN(Cc1cn(Cc2ccccc2)nn1)S(=O)(=O)c1ccc(F)cc1Br	/	/	-1.3	/	/	/	/	/
CCOc1ncccc1C(=O)Nc1ccc(Cl)c(S(=O)(=O)N2CCCC2)c1	5.8	3.7	-6.2	11.4*	-3.8	1.4	7.0	10.1*
Cc1cc(C)c(NC(=O)CSc2nc3ncc(Cl)cc3[nH]2)c(C)c1	0.9	19.8	0.3	3.0	11.8	-0.2	/	/
CC(=O)c1c(C)[nH]c(C(=O)Nc2ccc(C)c(S(=O)(=O)Nc3ccc(C)cc3C)c2)c1C	4.5	13.5	-3.5	10.6*	22.2	-0.4	13.2*	15.6*
COc1ccc2nc(SCC(C)=O)c(C#N)cc2c1	-6.0	15.9	5.9	-11.9	37.2	4.7	/	/
CN(C)CCCN1C(=O)C(O)=C(C(=O)c2cc3ccccc3o2)C1c1ccccn1 (configuration not stated)	/	/	-0.7	26.4*	/	2.5	40.0*	51.0*
CCCC[C@H]1C2CC(OC(=O)Nc3ccc(Cl)cc3)C(C2)[C@H]2CCCCN21 (some centres not stated)	/	/	-4.4	/	/	/	/	/
COc1ccc(/C(O)=C2/C(=O)C(=O)N(CCN(C)C)C2c2ccc(F)cc2)cc1Cl (configuration not stated)	-0.2	10.8	-2.8	9.5*	6.6	1.1	20.2*	23.3*
Cc1ccc(-c2cc(-c3nnc(SCC(=O)Nc4ccc(OCc5ccccc5)cc4)n3N)[nH]n2)cc1	/	/	2.7	/	/	/	/	/
Cc1ccc(Cl)cc1NC(=O)NCc1cccnc1	3.0	28.7	-1.7	-1.4	-4.7	-0.8	/	/
O=C(NCc1ccc(C(=O)N2CCCC2)cc1)c1cccc(Br)c1	/	/	-1.2	/	/	/	/	/
S=c1[nH]c2ccccc2n2cccc12	2.4	10.1	-2.5	23.3*	3.8	-0.7	16.7*	14.6*	PG9 binder DR=i;PGV04 binding DR=i;PG126 DR counter=i
CC(C)(C)C(=O)Cn1c(=O)n(-c2ccc(F)cc2F)c(=O)c2sccc21	-4.9	15.6	-1.7	11.9*	2.2	-0.2	5.3	7.2
S=c1[nH]nc(-c2ccccn2)n1/N=C/c1ccc(-c2ccccc2Br)o1	-1.4	31.9	1.2	15.2*	-7.4	-1.4	7.7	25.1*
O=C(C1CC(c2ccc(F)cc2)=NO1)N1CCCCC1 (configuration not stated)	4.6	-5.7	5.7	0.2	18.3	4.5	/	/
CNC(=O)c1ccccc1C1(O)c2ccccc2CCc2ccccc21	/	/	-0.9	0.3	/	/	/	/
CCCCNC(=O)C[C@H]1C[C@@]2(C(=O)OC)C(=C[C@H](C(C)(C)C)O[C@@H]2C)N(CCc2ccc(OC)c(OC)c2)C1=O	/	/	-3.9	/	/	/	/	/
Cc1nc(C(=O)Nc2ccccc2Cl)cc2c1[nH]c1ccccc12	-3.9	29.4	-0.9	21.7*	3.3	0.6	11.6*	25.9*
C#CCn1c(=NC(=O)c2ccc(Br)s2)sc2cccc(OC)c21	-1.0	-1.5	1.2	10.8*	29.0	0.3	15.1*	25.9*
CCN(C(=O)c1cc2c(=O)[nH]c3ccc(C)cc3c2s1)c1ccc(F)cc1	-5.0	9.1	-2.8	15.3*	-75.5*	-6.9	14.0*	23.9*
Cc1ccc(NC(=O)CSc2nc3ncc(Br)cc3[nH]2)cc1C	0.3	20.5	-1.7	45.3*	2.7	1.1	65.9*	79.4*
CN(C)CCCN1C(=O)C(O)=C(C(=O)c2cc3ccccc3o2)C1c1ccccc1 (configuration not stated)	-0.3	0.3	-0.2	35.6*	2.8	0.0	37.1*	55.1*
